{
  "source": "ChEMBL document CHEMBL3988442",
  "about": "“University of Dundee, Small-Polar-MMV Screening Library” (2021)",
  "note": "Out of some 69,000 compounds screened, about 420 (0.61%) showed an effect of 50% or more. The list comes from a sample in which strong results are over-represented; it also holds similar structures and randomly drawn compounds.",
  "data": [
    {"target": "T1, Histidine--tRNA ligase (Leishmania infantum) (UniProt A4I591)", "T1 sequence (whole entry)": "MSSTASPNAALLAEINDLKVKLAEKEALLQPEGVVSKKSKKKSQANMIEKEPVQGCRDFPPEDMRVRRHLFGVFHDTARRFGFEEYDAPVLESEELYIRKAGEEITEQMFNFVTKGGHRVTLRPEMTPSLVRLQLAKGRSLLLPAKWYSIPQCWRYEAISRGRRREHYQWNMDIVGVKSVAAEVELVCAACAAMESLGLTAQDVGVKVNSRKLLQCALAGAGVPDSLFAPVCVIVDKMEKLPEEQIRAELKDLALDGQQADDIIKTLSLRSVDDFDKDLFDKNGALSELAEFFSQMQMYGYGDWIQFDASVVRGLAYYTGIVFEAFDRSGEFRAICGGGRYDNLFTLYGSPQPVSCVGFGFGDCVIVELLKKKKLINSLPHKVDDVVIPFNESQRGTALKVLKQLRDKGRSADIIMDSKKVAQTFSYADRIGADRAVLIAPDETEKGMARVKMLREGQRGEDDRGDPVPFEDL", "experiment": "Leishmania infantum Histidine tRNA synthetase (LdHisRS)", "assay_type": "functional", "design": "scale not given: in the data most compounds retested in dose-response had high values", "details": "30 µM", "units": {"Percent Effect": "%"}, "values": [
      {"smiles": "Cn1nc2c(cc1=O)CN(Cc1nc3ccccc3c(=O)[nH]1)CC2", "Percent Effect": 24.7},
      {"smiles": "O=C(NC[C@]12COC[C@H]1CN(Cc1nccs1)C2)c1ccsc1", "Percent Effect": 0},
      {"smiles": "CCCn1nc2c(cc1=O)CN(Cc1ncc(C(C)(C)C)o1)CC2", "Percent Effect": 45.5},
      {"smiles": "Cc1ccc(N2CCc3sc(C(=O)NCCN4CCCC4)cc32)nn1", "Percent Effect": 8.33},
      {"smiles": "COc1c(C(=O)N2CCC(CSc3ccccc3)C2)c(C)nn1C", "note": "(stereo unspecified)", "Percent Effect": 19.2},
      {"smiles": "O=C(N[C@H]1CCCC[C@@H]1O)c1ccc2nc(-c3ccccc3)[nH]c2c1", "Percent Effect": 3.96},
      {"smiles": "COc1ccc(C(NCc2cccc(O)c2)C2CC2)cc1", "note": "(stereo unspecified)", "Percent Effect": 69.6},
      {"smiles": "COc1cccc(C(=O)N2CCCCC2c2nccs2)c1OC", "note": "(stereo unspecified)", "Percent Effect": 4.39},
      {"smiles": "CC1CCN(S(=O)(=O)c2cccn(CC(=O)N3CCOCC3)c2=O)CC1", "Percent Effect": -7.77},
      {"smiles": "CC(C(=O)Nc1ccnn1C(C)C)N1CCc2nn(C)c(=O)cc2C1", "note": "(stereo unspecified)", "Percent Effect": 25},
      {"smiles": "Cc1nc[nH]c1CN1C[C@@H]2CC[C@H](C1)N(C(=O)CCc1cnn(C)c1)C2", "Percent Effect": 16.4},
      {"smiles": "CN(C)[C@H]1COC[C@@H]2CN(Cc3ccc4c(c3)OCO4)C[C@@H]21", "Percent Effect": 16.2},
      {"smiles": "CC(=O)N1CCN(c2ccccc2CNc2ccc3[nH]ncc3c2)CC1", "Percent Effect": 57.5},
      {"smiles": "Clc1ccc(C2(CNC3=NCCN3)CCCCC2)cc1", "Percent Effect": 50},
      {"smiles": "CNc1cc2c(nn1)CCN(C(=O)c1ccoc1)C2", "Percent Effect": 10.7},
      {"smiles": "O=C1N(CC2CC2)CCC12CCN(c1ncccn1)CC2", "Percent Effect": 24.4},
      {"smiles": "COc1ccccc1C1(CNCc2cccc(O)c2)CCOCC1", "Percent Effect": 109},
      {"smiles": "CCSCCC(C)NC(=O)Nc1cccn(C)c1=O", "note": "(stereo unspecified)", "Percent Effect": 29.5},
      {"smiles": "Cc1ccoc1C(=O)N1CCO[C@H]2[C@H](OCC3CCOCC3)CC[C@@H]21", "Percent Effect": 7.55},
      {"smiles": "CC(=O)N1CCO[C@@H]2CN(S(=O)(=O)c3ccc(F)cc3)CC[C@@H]2C1", "Percent Effect": 17},
      {"smiles": "COCCN1C(=O)[C@H]2CC[C@@H]1CN(C(=O)COc1ccc(F)c(Cl)c1)C2", "Percent Effect": -13.3},
      {"smiles": "Cc1csc(NC(=O)CN2CCc3nn(C)c(=O)cc3C2)n1", "Percent Effect": 24.2},
      {"smiles": "CC(C)(CN)NS(=O)(=O)c1cccc(F)c1F", "Percent Effect": 11.8},
      {"smiles": "COc1ccc(NC(C)=O)c(N2CCN(C(C)=O)CC2)n1", "Percent Effect": 17.3},
      {"smiles": "Cc1cc2nc(SCC(=O)N3CCCCC3)n(C)c(=O)c2[nH]1", "Percent Effect": 10.5},
      {"smiles": "CN(C)C[C@@H]1C[C@@H]2CN(C(=O)c3ccoc3)CC[C@@H]2N1CC1CC1", "Percent Effect": 7.32},
      {"smiles": "CC(C)c1nc2cc(NC(=O)Cn3ccccc3=O)ccc2o1", "Percent Effect": 12},
      {"smiles": "O=C(NCc1ccco1)[C@@]12CCO[C@@H]1CCN(CC1CCOCC1)C2", "Percent Effect": 20},
      {"smiles": "O=C(NCC1CC1)[C@H]1C[C@H]2OCC[C@H]2N(Cc2ccsc2)C1", "Percent Effect": 0},
      {"smiles": "CC(C)NC(=O)N1CCC(c2nnc3n2CCNC3)CC1", "Percent Effect": 74.5},
      {"smiles": "Cc1cccc(OCCNC(=O)CN2CCc3cncnc3C2)c1", "Percent Effect": 20.2},
      {"smiles": "CC(C)n1nc2c(cc1=O)CN(CC1CCCCO1)CC2", "note": "(stereo unspecified)", "Percent Effect": 35.6},
      {"smiles": "c1ccc(O[C@H]2C[C@@H]3CN(Cc4cnccn4)C[C@@H]3C2)cc1", "Percent Effect": 15.9},
      {"smiles": "CCOc1ccc2[nH]c(=O)c(CN3CCCC3c3ccccn3)cc2c1", "note": "(stereo unspecified)", "Percent Effect": 53},
      {"smiles": "FC1(F)CCN(Cc2cccnc2)CC12CCN(c1ccccn1)C2", "note": "(stereo unspecified)", "Percent Effect": 19.6},
      {"smiles": "CN(C)C(=O)COCC1CN(Cc2ccco2)Cc2ncn(C)c21", "note": "(stereo unspecified)", "Percent Effect": 20.8},
      {"smiles": "Cc1nccc(-c2cccc(NCC(=O)N3CCc4sccc4C3)c2)n1", "Percent Effect": 50},
      {"smiles": "CCCS(=O)(=O)N1C[C@@H](Oc2ncccc2F)[C@H]2OCCC[C@H]21", "Percent Effect": 8.22},
      {"smiles": "O=C(NC[C@@]1(COc2cnccn2)C[C@@H](O)[C@@H](O)C1)C1CC1", "Percent Effect": 5.41},
      {"smiles": "COc1ccc(-n2cc(CNC(=O)c3ccc[nH]3)nn2)cc1", "Percent Effect": 54.2},
      {"smiles": "CS(=O)(=O)N1C[C@@H]2CC[C@H](C1)N(C(=O)CCc1n[nH]c3c1CCCC3)C2", "Percent Effect": 14.5},
      {"smiles": "CC(C)c1nnc(N2C[C@@H]3CC[C@H](C2)N(CC2CCC2)C3)s1", "Percent Effect": 19.1},
      {"smiles": "CN(C)C(=O)N1C[C@@H]2CC[C@H](C1)N(S(=O)(=O)c1cccnc1)C2", "Percent Effect": 12.1},
      {"smiles": "NC(=O)NCC(=O)N1C[C@H]2CC[C@@H]1CN(Cc1cscn1)C2", "Percent Effect": 0},
      {"smiles": "O=C([C@H]1C[C@@H]2CCN(c3cccc(F)c3)C[C@H]2O1)N1CCCCO1", "Percent Effect": 22.2},
      {"smiles": "O=C(CC1CC1)N[C@@H]1CN(Cc2ccc(F)cc2)C[C@@H]2CCCO[C@@H]21", "Percent Effect": 11.4},
      {"smiles": "Cc1nc(C)n(CC2CCCN2Cc2nc(N)c3ccccc3n2)n1", "note": "(stereo unspecified)", "Percent Effect": 36.5},
      {"smiles": "CCC1CN(CC(=O)N2CCC2)CCN1CCOC", "note": "(stereo unspecified)", "Percent Effect": 28.6},
      {"smiles": "CC(C)c1ccccc1NC(=O)N1C[C@@H]2CC[C@H](C1)N(C)C2=O", "Percent Effect": 11.8},
      {"smiles": "Cc1nc(CN(C)CC2CCCN2c2cccnn2)nc2ccccc12", "note": "(stereo unspecified)", "Percent Effect": 74.4},
      {"smiles": "OCCN1CCC2(CCc3cc(-c4ccoc4)ccc32)CC1", "Percent Effect": 24},
      {"smiles": "COc1ccccc1-n1cc(CN2CCN(C)[C@@H]3CS(=O)(=O)C[C@@H]32)cn1", "Percent Effect": 17.1},
      {"smiles": "COc1ccc(CN2C[C@@H]3COC[C@]3(CN(C)C)C2)cc1", "Percent Effect": 17.6},
      {"smiles": "CN1CCC/C1=N\\S(=O)(=O)c1ccc(NC(=O)c2ccc(F)cc2)cc1", "Percent Effect": 15.6},
      {"smiles": "c1cncc(N2CCCC3(CCN(CCN4CCCC4)CC3)C2)c1", "Percent Effect": 15.3},
      {"smiles": "CN1CCCC(Cc2ccnc3ccncc23)CC1", "note": "(stereo unspecified)", "Percent Effect": 0}
    ]}
  ]
}
